# HSF1 inhib = HSF1 inhibition; NIH3T3-HGL HSE-luciferase, MG132-induced, luminescence 8 h; stronger effect = lower value; activity change, negative = inhibition, % at 7.5 µM (by protocol); 300,000 compounds, 0.77% hits; AID 2098;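 active means more than half of replicate wells show activity change below -50%, luminescence cut by over half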;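 further: luciferase reports HSF-1 transcriptional activity via heat shock element; 0% = median of DMSO wells and -100% = zero luminescence signal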
# HSF1 activator = increases HSF-1 driven luciferase reporter signal. NIH3T3-HGL HSF-1 luciferase reporter, MG132, 8 h; 100% = twice DMSO control signal. activation, % at 9 µM. 300,000 compounds, 1.7% hits;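 active means mean replicate activation of at least 50% with a set share of replicates each reaching 50%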;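 further: 0% = median of the neutral control wells and 100% = twice that signal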
# Vif imaging = blocks HIV Vif function. HEK293T cells, Vif self-association by quenched fluorescence, imaging, 24 h. inhibition, % at 7.49 µM. 340,000 compounds, 0.35% hits; in the data active means inhibition above about 50%, passing the limit was not always enough
# esBAF inh = SWI/SNF esBAF complex inhibition. AID 602393. 350,000 compounds, 2% hits. mouse ES cells, Bmi1-luciferase knock-in reporter, 24 h; 100% = twice the neutral-well signal. reporter increase, % at 12.5 µM; in the data active means activation above about 40%;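 further: 0% = median of the plate's neutral control wells and 100% = double that signal; a rise in the Bmi1 reporter signal indicates esBAF inhibition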
# * = called active by the depositor; nt = no result shown. The list is not random: actives were taken first. Their share in the collection is about 3.4%.
SMILES,HSF1 inhib,HSF1 activator,Vif imaging,esBAF inh
COc1ccc(NC(=O)Nc2ccc3c(c2)C(=O)N([C@H](C)CO)C[C@@H](C)[C@H](CN(C)Cc2ccc4c(c2)OCO4)OCCCC[C@@H](C)O3)cc1,nt,nt,nt,-7.8
Cc1ccc(S(=O)(=O)N(C)CC(=O)N2CCCCCCC2)cc1,0.6,-1.7,-1.4,-7.7
COc1cccc(Nc2nc(CN3CCOCC3)nc3sc4c(c23)CCCC4)c1,0.7,6.2,95.7*,-1.5
S=C(NNc1ccnc2cc(Cl)ccc12)Nc1ccc(Cl)cc1Cl,5.2,3.4,0.8,49.0*
O=C(NCC1CCCN1S(=O)(=O)c1cccs1)C(=O)Nc1ccccc1F (configuration not stated),nt,nt,3.3,25.1
Cc1n[nH]c(C)c1S(=O)(=O)Nc1ccc2c(c1)OCCO2,-62.0*,-62.9,4.8,-20.6
O=C(N/N=C/C=C\c1ccccc1)c1cnccn1,-2.4,-10.8,-2.5,nt
CS(=O)(=O)Nc1ccc2c(c1)[C@@H]1C[C@H](CC(=O)NCC3CC3)O[C@H](CO)[C@@H]1O2,nt,nt,nt,-6.0
